Compound activity as filed in PubChem BioAssay.
Most compounds without a hit are left out; they make up all but 2.1% or so of the library.
Abeta yeast res: qHTS for compounds that reverse cellular toxicity of Amyloid beta (A-beta) peptide in yeast: Primary Screen. Potency, µM (doses to about 46.1 µM), most hits filed as activators. actives 0.063% (n = 410,000). yeast expressing A-beta42, growth rescue, OD600, 48 h; response scale: 0% DMSO, 100% iron-clioquinol control; also: nearly all actives have a fitted effect of over 55% in size
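Yeast A-beta toxicity model in growth medium with pinned compounds, 48 h at 30 C; growth read as absorbance at 600 nm. Normalized to FeCl3/clioquinol equimolar mix (positive) and DMSO (negative).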
aSyn yeast inh: qHTS of alpha-syn Inhibitors | Yeast expressing alpha-synuclein, growth rescue, BacTiter-Glo, 24 h | Potency, µM (top dose mostly 46.1 µM), usual class: activators | actives 0.14% (n = 370,000) | AID 652106, 2013; also: nearly all actives have a fitted effect of over 65% in size
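Rescue of yeast growth: cells expressing toxic alpha-synuclein, induced in galactose at OD600 0.02, incubated with compound 24 h at 30 C. ATP luminescence quantified growth; inhibitors of toxicity appear as activators.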
FUS yeast rescue: qHTS for Suppressors of FUS Proteinopathy: Primary screen using FUS-linked yeast assay; S. cerevisiae FUS-expressing, growth rescue, OD600, 24 h; Potency, µM (titrated, usually from 76.6 µM), most hits filed as activators; actives 0.24% (n = 390,000); AID 1347120, 2019; also: nearly all actives have a fitted effect of over 55% in size
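Restored growth of FUS-toxic S. cerevisiae, read as 600 nm absorbance after 24 h at 30C in galactose medium (starting OD 0.005). Controls CP55940 and DMSO.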
TDP43 rescue: qHTS of TDP-43 Inhibitors. TDP-43 expressing yeast growth rescue, BacTiter-Glo, 24 h. actives 1.8% (n = 410,000). Potency, µM (titrated, usually from 46.1 µM), actives largely listed as activators; also: nearly all actives have a fitted effect of over 50% in size
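Luminescence from BacTiter-Glo reports growth of TDP-43-expressing yeast after 24 hr at 30 deg C with compound. Cells were raffinose-pregrown to mid-log, then seeded in galactose medium at OD600=0.02.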
Of the large screens only hits and unclear results are named; the others gave an inactive call. Calls follow the shape of the dose curve; as a rule, active = well fitted curve in the direction sought with a large enough effect; inconclusive = small, poorly fitted or top-dose-only effect, or another doubt; inactive = no such curve, though single readings can be large; an effect the other way counts as inactive or inconclusive.

Cc1ccc(Cc2nc3ccccc3nc2SCC(=O)N2CCCCC2C)cc1 (stereo not given)	FUS yeast rescue inconclusive, TDP43 rescue 35µM (no result: aSyn yeast inh)
CC(C)Oc1ccc(F)cc1-c1cc(C(=O)NCc2cccs2)[nH]n1	FUS yeast rescue inconclusive, TDP43 rescue 35.5µM
O=c1[nH]c2ccccc2c2nc3ccccn3c12	aSyn yeast inh inconclusive, TDP43 rescue 22µM
CN(C(=O)COC(=O)c1ccccc1Nc1ccccc1)c1c(N)n(Cc2ccccc2)c(=O)[nH]c1=O	FUS yeast rescue 35µM
Cc1nc2ccc(NC(=S)NCc3ccccc3)cc2nc1C	none
COc1ccc(OC)c(-c2noc(N3CCN(c4ccc(Cl)cc4)CC3)n2)c1	TDP43 rescue 11µM (no result: aSyn yeast inh)
COc1ccc(-n2c(C)cc(C3=NNC(=NC4CC4)SC3)c2C)cc1	FUS yeast rescue 16µM
CC1CCN(C(=O)Cn2cc(SCC(=O)NCc3ccccc3Cl)c3ccccc32)CC1	none (no result: aSyn yeast inh)
CN(C)c1cc(N2CCOCC2)nc(C#N)n1	none (no result: Abeta yeast res, FUS yeast rescue, TDP43 rescue)
COc1ccc(CCSc2n[nH]c(C(C)C)n2)cc1	none (no result: Abeta yeast res, FUS yeast rescue, TDP43 rescue)
CN(Cc1cc(Cl)cc(Cl)c1)CC(C(=O)c1ccccc1)c1ccccc1 (stereo not given)	TDP43 rescue 13µM (no result: FUS yeast rescue)
CCOC(=O)c1ccc2oc(=O)n(Cc3ccccc3)c2c1	TDP43 rescue 7.94µM (no result: aSyn yeast inh)
O=S(=O)(Nc1ccc(C(O)(C(F)(F)F)C(F)(F)F)cc1)c1cccs1	none (no result: Abeta yeast res, aSyn yeast inh, TDP43 rescue)
CCOc1ccc2cc(/C=C/C(=O)c3ccco3)c(Cl)nc2c1	TDP43 rescue 7.9µM
Cc1ccc(-n2c(CCC(=O)O)ccc2-c2cccs2)cc1C	none
O=C(OCn1ncc(Br)c(Br)c1=O)c1ccccc1Cl	TDP43 rescue 6.3µM
Cc1cccc(OCC(=O)Nc2cc(C)c(O)c(-c3nc4ccccc4o3)c2)c1	none (no result: Abeta yeast res, FUS yeast rescue, TDP43 rescue)
O=C(OCC#CCSc1nnc(-c2ccc(F)cc2)o1)c1ccc(F)cc1	none (no result: Abeta yeast res, aSyn yeast inh, TDP43 rescue)
Cc1ccc2nc3ccc(N4CCCCCCC4)nn3c(=O)c2c1	TDP43 rescue 22µM
CC(C)CCNC(=O)CCCOc1ccccc1	none
Cc1ccnc(NC(=O)Cc2ccc(-c3ccccc3)cc2)c1	TDP43 rescue 14µM
COc1ccc(OCC(O)Cn2c(NCCO)nc3c2c(=O)n(C)c(=O)n3C)cc1 (stereo not given)	none (no result: aSyn yeast inh)
O=C(Nc1nc(-c2ccc(Cl)cc2Cl)cs1)C1CCCO1 (stereo not given)	TDP43 rescue 13µM
O=C(NC1CCCCN(Cc2ccc(Cl)cc2)C1=O)c1ccc(-c2ccccc2)cc1 (stereo not given)	none (no result: Abeta yeast res, aSyn yeast inh, TDP43 rescue)
Cc1[nH]c2ccccc2c1/C=N/NC(=O)c1cccc([N+](=O)[O-])c1	none
Oc1ccc(NCc2ccc(OCc3ccccc3Cl)cc2)cc1	TDP43 rescue inconclusive (no result: aSyn yeast inh)
CC(=O)CSc1nc2ccc(Nc3nc(N4CCOCC4)nc(N4CCOCC4)n3)cc2s1	FUS yeast rescue inconclusive
O=C(c1ccccc1)N1CCN(c2ncnc3sc4c(c23)CCC4)CC1	TDP43 rescue 22µM
O=C(O/N=C1\CCCc2ccccc21)c1cccc(Cl)c1	TDP43 rescue 5µM
Cc1ccc(NC(=O)CC2SC(=O)N(c3ccccc3)C2=O)cc1 (stereo not given)	TDP43 rescue 20µM
COc1ccc(/C=C2/C(=O)ON=C2c2ccccc2)cc1OC	aSyn yeast inh 12.6µM, TDP43 rescue inconclusive
Cc1cccc(N2CCN(C(=O)C3(S(=O)(=O)c4ccc(Cl)cc4)CC3)CC2)c1C	FUS yeast rescue inconclusive, TDP43 rescue 35µM
C(=C\c1ccnc2ccccc12)/c1ccc(N(Cc2ccccc2)Cc2ccccc2)cc1	none (no result: Abeta yeast res, FUS yeast rescue, TDP43 rescue)
COc1ccc(N2CCN(C(=O)c3cc(-c4ccc(F)cc4)[nH]c3C)CC2)cc1	FUS yeast rescue inconclusive, TDP43 rescue inconclusive
Cc1ccc(C)c(S(=O)(=O)NCCc2csc(-c3ccc(Cl)cc3)n2)c1	TDP43 rescue 22µM (no result: aSyn yeast inh)
O=C(c1cnn(-c2ccccc2)c1)c1cc(Br)ccc1O	none (no result: FUS yeast rescue)
